Test results reported in PubChem BioAssay AID686978 (National Center for Advancing Translational Sciences (NCATS), 2013).
The campaign covered roughly 420,000 compounds. About 64,000 (15%) were called active. Not shown: some 27% with an inconclusive outcome. Calls come from the whole dose curve; as a rule, active = well fitted inhibition curve with a large enough effect; inconclusive = small, poorly fitted or top-dose-only effect; inactive = flat fitted curve, though single readings scatter. Only a sample is shown. Where a call stands in place of a potency, no number is given.
Potency is the fitted concentration of half-maximal effect.

Test: qHTS for Inhibitors of human tyrosyl-DNA phosphodiesterase 1 (TDP1): qHTS in cells in absence of CPT; note: nearly all actives have a fitted effect of over 55% in size
Settings: DT40 Tdp1-/- hTDP1 cells, no CPT, ATP luminescence, 48 h; activity change, negative = growth inhibition: at 46.2 µM (top of the series)
In short: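 Chicken DT40 Tdp1-/- cells stably complemented with human TDP1 were seeded at 400 cells/well with DMSO in place of 20 nM camptothecin. After compound pinning, cells grew at least 48 hr at 37 °C; viability read by CellTiter-Glo luminescence.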
In the case of `COc1ccccc1-c1nnc(SCC(=O)Nc2ccccc2)o1`, the Potency is reported as “inactive”.
In the case of `Cc1cc(C(=O)OCC(=O)c2c(N)n(C)c(=O)n(C)c2=O)c(C)o1`, the Potency is reported as “inactive”.
With `COc1ccc(C(C(=O)NC(C)(C)C)N(C(=O)Cn2nnc3ccccc32)c2ccc(C(C)=O)cc2)cc1O` (centres undefined) the Potency was “inactive”.
In the case of `O=C(CCc1ccccc1)NNC(=O)COc1ccc(Cl)cc1`, the Potency is reported as “inactive”.
With `O=C1c2ccccc2C(c2nc3ccccc3[nH]2)N1c1ccccc1` (centres undefined) the Potency was “inactive”.
For `COc1ccc(C(=O)OC(C)C(=O)NC2CCCC2)cc1S(=O)(=O)N1CCOCC1` (centres undefined), the Potency was “inactive”.
For `COCCC(=O)N1CCC(Oc2ccc(C(=O)NCc3ccon3)cc2)CC1`, the Potency was “inactive”.
For `CC(C)(C)C(=O)NCCCNc1ccc([N+](=O)[O-])cc1`, the Potency was “inactive”.
With `CN(Cc1cn(Cc2ccc(C(F)(F)F)cc2)nn1)C1CN(Cc2cn(Cc3ccc(C(F)(F)F)cc3)nn2)S(=O)(=O)C1` (centres undefined) the Potency was 4.61 µM (active).
In the case of `CCCC(C)C(=O)OCC(=O)Nc1c(Br)cc(C)cc1Br` (centres undefined), the Potency is reported as “inactive”.
With `COc1ccc(OCC(O)CNCCNc2nccc(C(F)(F)F)n2)cc1` (centres undefined) the Potency was “inactive”.
With `CC(CCN1CCN=C1N(C)C)c1ccccc1` (centres undefined) the Potency was “inactive”.
In the case of `COc1cc(NC(=O)c2noc3c2CSc2ccccc2-3)cc(OC)c1OC`, the Potency is reported as 8.2 µM (active).
With `CCN(CC)S(=O)(=O)c1ccc2c3c(cccc13)C(=O)S2` the Potency was “inactive”.
With `COc1ccccc1-c1cc2nc(C)c(CCC(=O)O)c(C)n2n1` the Potency was “inactive”.
With `CCn1c(CNC(=O)c2ccco2)nnc1SCC(=O)Nc1cccc(F)c1` the Potency was “inactive”.
In the case of `COCCNC(=O)c1cc(-c2cccc(Cl)c2)on1`, the Potency is reported as “inactive”.
With `Cc1ccccc1N(C(=O)CNC(=O)c1cccs1)C(C(=O)NC1CCCC1)c1ccncc1` (centres undefined) the Potency was “inactive”.
In the case of `CN(C)S(=O)(=O)c1ccc(C(=O)NCC(C)(C)N2CCOCC2)cc1`, the Potency is reported as “inactive”.
In the case of `CN(Cc1ccccn1)Cc1nc(-c2ccc(Cl)cc2)no1`, the Potency is reported as “inactive”.
With `Cc1ccc(N(Cc2cc(=O)[nH]c3ccccc23)C(=O)CCl)cc1` the Potency was 2.31 µM (active).
In the case of `Cc1ccccc1OCC(=O)NCC(=O)OCC(=O)c1ccc2ccccc2c1`, the Potency is reported as “inactive”.
For `CC/C(=C(/c1ccccc1)c1ccc(OCC[N+](C)(C)C)cc1)c1ccccc1`, the Potency was 23.1 µM (active).
With `O=S(=O)(c1cccc(C(F)(F)F)c1)N1CCN(c2nc(-c3cccs3)nc3ccccc23)CC1` the Potency was “inactive”.
With `Cc1ccc(C)c(N2CCN(C(=O)CCCCCn3c(=S)[nH]c4ccc(N5CCOCC5)cc4c3=O)CC2)c1` the Potency was 2.91 µM (active).
In the case of `Cn1c(=O)[nH]c(=O)c2c1nc(N1CCN(C(c3ccccc3)c3ccccc3)CC1)n2CCO`, the Potency is reported as 16.4 µM (active).
For `Cc1cc(C)c(C#N)c(SCC(=O)N(CC(C)C)C2CCS(=O)(=O)C2)n1` (centres undefined), the Potency was “inactive”.
With `CN(C)S(=O)(=O)c1cccc(-c2nn(-c3ccccc3)cc2/C=C2\SC(=S)N(CC(=O)O)C2=O)c1` the Potency was “inactive”.
In the case of `COCCNc1ncnc2c1ncn2[C@H]1CN(CCN2CCOCC2)C[C@@H](CO)O1`, the Potency is reported as “inactive”.
For `COc1cc(SC)ccc1C(=O)NNC(=O)C1COc2ccccc2O1` (centres undefined), the Potency was “inactive”.
With `O=C(N/N=C/c1ccccn1)c1ccc(S(=O)(=O)N2CCCCCC2)cc1` the Potency was “inactive”.
With `COc1cccc2c(C)c(C(=O)O)[nH]c12` the Potency was “inactive”.
In the case of `CSCCC(NC(=O)c1ccc(=O)n(C)n1)c1nc2ccccc2[nH]1` (centres undefined), the Potency is reported as “inactive”.
In the case of `Cc1ccc(SCC(=O)Nc2ccc3c(c2)OCCO3)cc1`, the Potency is reported as “inactive”.
For `CC(=O)C1=CCC(c2ccccc2)N(S(=O)(=O)c2ccc(C)cc2)C1` (centres undefined), the Potency was 23.1 µM (active).
In the case of `O=C(COc1ccc(Cl)cc1Cl)NCCCNC(=O)c1cnccn1`, the Potency is reported as “inactive”.
For `CC(CCc1ccc(O)cc1)NCc1ccc(Cl)cc1Cl` (centres undefined), the Potency was 18.4 µM (active).
For `COc1ccc(C2CC(c3cccs3)Nc3nnnn32)cc1` (centres undefined), the Potency was “inactive”.
In the case of `COC(=O)c1ccc(NC(=O)CSc2nnc(-c3ccncc3)n2C)cc1`, the Potency is reported as “inactive”.
In the case of `N/C(=N/O)c1cccn1Cc1ccccc1[N+](=O)[O-]`, the Potency is reported as “inactive”.
With `CN(C)c1cccc(C(=O)N2CCC(n3nccc3NC(=O)C3CCOC3)CC2)c1` (centres undefined) the Potency was “inactive”.
With `CCc1cccc2c(=O)c(C(=O)NCCCOC)c[nH]c12` the Potency was “inactive”.
For `O=C(C=CC(=O)Nc1ccc(F)cc1F)Nc1ccc(F)cc1F`, the Potency was “inactive”.
With `O=C(CCCCCN1C(=O)c2cccc3cccc(c23)C1=O)NCc1ccco1` the Potency was “inactive”.
For `COc1ccccc1C1=Nc2cccc3cccc(c23)N1`, the Potency was 5.17 µM (active).
In the case of `O=c1c(-c2cc(F)cc(F)c2)nc2cnc(Oc3ccccc3)nc2n1C[C@H]1CCCO1`, the Potency is reported as “inactive”.
In the case of `O=C(NC(=O)c1ccccc1)Nc1ccccc1O`, the Potency is reported as “inactive”.
With `CN(C(=O)COC(=O)CCCc1c[nH]c2ccccc12)c1c(N)n(Cc2ccccc2)c(=O)[nH]c1=O` the Potency was “inactive”.
With `CN(C(=O)CN1CCN(c2cc(-c3ccc(OCc4ccccc4)cc3)ncn2)CC1)c1ccccc1` the Potency was 18.4 µM (active).
In the case of `Cc1cccc(C(=O)N2CCN(S(=O)(=O)N3CCCCC3)CC2)c1`, the Potency is reported as “inactive”.
In the case of `CCOC(=O)N1CCN(C(=O)C[C@@H]2C[C@@]3(C(=O)OC)CC(C)(C)CC=C3N(Cc3ccco3)C2=O)CC1`, the Potency is reported as 18.4 µM (active).
For `COc1ccc(-c2nn(CC(=O)NC3CCCC3)c3c2cnc2ccc(F)cc23)cc1`, the Potency was “inactive”.
In the case of `O=S(=O)(NCc1ccc2c(c1)OCO2)c1cccc2nsnc12`, the Potency is reported as “inactive”.
For `COc1ccc(/C=C/c2nnc(NC(=O)C(C)C)s2)cc1`, the Potency was “inactive”.
In the case of `CC(=NNC(=O)c1ccncc1)c1ccc(Cl)c(Cl)c1`, the Potency is reported as “inactive”.
With `CCOc1ccc(Oc2nc(C)cc(OC)n2)nn1` the Potency was “inactive”.
For `O=Cc1c(NCCc2cccc(F)c2)c2ccccc2[nH]c1=O`, the Potency was “inactive”.
With `CC(C)[C@H](NC(=O)c1ccc(F)cc1)C(=O)OCC(=O)NC(=O)c1cccn1C` the Potency was “inactive”.
With `O=C(COC(=O)c1cccs1)Nc1ccccc1Cl` the Potency was “inactive”.
In the case of `COc1ccc(COCCN2CCN(S(=O)(=O)c3ccccc3)CCC2=O)cc1`, the Potency is reported as “inactive”.
In the case of `CSc1ncc(Sc2ccccc2)c(C(=O)O)n1`, the Potency is reported as “inactive”.
For `O=C(CN1C(=O)c2ccccc2S1(=O)=O)NC1CCCCC1`, the Potency was “inactive”.
For `COc1ccc(C(=O)NC(C)c2nccs2)cc1OC1CCN(C(C)C)CC1` (centres undefined), the Potency was “inactive”.
With `CC(C)Oc1ccc(CNC(=O)C2CCN(c3nc4ccccc4n(C)c3=O)CC2)cc1` the Potency was “inactive”.
In the case of `COc1cccc(OC)c1CN(C)C(=O)c1cnccc1C(F)(F)F`, the Potency is reported as “inactive”.
With `OCC[C@H]1C[C@H](O)[C@@H](O)[C@]2(CCc3ccccc3O2)O1` the Potency was “inactive”.
With `O=C(O)C1CCCN(CCC=C(c2ccccc2)c2ccccc2)C1` (centres undefined) the Potency was “inactive”.
In the case of `CSc1nc(-c2ccccc2)nc(C(Cl)Cl)n1`, the Potency is reported as 2.31 µM (active).
In the case of `Nc1nc(SCC(=O)Nc2cc(C(F)(F)F)ccc2Cl)[nH]c(=O)c1NC(=O)c1ccco1`, the Potency is reported as “inactive”.
With `Cc1nc(N)[nH]c(=O)c1Oc1cccc(C(F)(F)F)c1` the Potency was “inactive”.
With `Cc1ccc(C)c2[nH]c(=O)c(CCNC(=O)CC(C)C)cc12` the Potency was “inactive”.
In the case of `CC1CCN(C(=O)CCc2nnc3ccc(NCc4ccco4)nn23)CC1`, the Potency is reported as “inactive”.
For `COC(=O)C1=C(C)NC(=S)NC1c1ccc(OCC(=O)N2CC(C)OC(C)C2)c(OC)c1` (centres undefined), the Potency was “inactive”.
With `COc1cc([N+](=O)[O-])cc([N+](=O)[O-])c1NC(=O)N1CCOCC1` the Potency was “inactive”.
With `CC(C)C(=O)Nc1nnc(Sc2ccc(N(C)C)cc2)s1` the Potency was “inactive”.
For `COc1ccccc1CNC(=O)c1ccc(SC)cc1OC`, the Potency was 15.8 µM (active).
For `CC(C)CN(CC(C)C)CC(O)CN(c1ccccc1)S(=O)(=O)c1ccccc1[N+](=O)[O-]` (centres undefined), the Potency was 23.1 µM (active).
With `O=C(COC(=O)c1cc[n+]([O-])cc1)Nc1ccc(Cl)c(C(F)(F)F)c1` the Potency was “inactive”.
With `O=C(CSc1nc2ccccc2s1)Nc1ccc(C(=O)O)cc1` the Potency was “inactive”.
For `COc1ccccc1CNC(=O)C1Cc2ccccc2C(=O)O1` (centres undefined), the Potency was “inactive”.
For `NCCCC[C@@H]1NC(=O)[C@H](CCC(=O)O)NC(=O)c2cc([N+](=O)[O-])cc(I)c2NCC[C@@H](C(N)=O)NC1=O`, the Potency was “inactive”.
For `Cn1c(N)c(C(=O)COC(=O)/C=C/c2cccc(C(F)(F)F)c2)c(=O)n(C)c1=O`, the Potency was “inactive”.
For `NC(=O)C1(N2CCCCC2)CCN(C(=S)Nc2ccc(Cl)cc2)CC1`, the Potency was “inactive”.
With `Cc1cc(C)c2c(NC(=O)C3CC3)nn(C)c2n1` the Potency was “inactive”.
In the case of `O=C1CCCCC1C(=O)c1ccccc1` (centres undefined), the Potency is reported as “inactive”.
For `Cc1cc(NC(=O)C(C)N2C(=O)c3ccccc3S2(=O)=O)no1` (centres undefined), the Potency was “inactive”.
With `C/C(=N\N1CCN(Cc2ccc(C)cc2)CC1)c1ccco1` the Potency was “inactive”.
With `COc1cc(/C=C2/C(=O)NN(c3ccc(F)cc3)C2=O)cc([N+](=O)[O-])c1O` the Potency was “inactive”.
With `C/C=C/C(=O)Nc1nnc(C(C)C)s1` the Potency was “inactive”.
For `O=C(Nc1c[nH]c(=O)[nH]c1=O)OCc1ccccc1`, the Potency was “inactive”.
With `COc1ccc(C2=NOC3(CC(=O)N(c4ccc(Cl)cc4)C3=O)C2)c(OC)c1` (centres undefined) the Potency was “inactive”.
For `CSc1nnc(NC(=O)c2nc(S(=O)(=O)Cc3ccc(C)cc3)ncc2Cl)s1`, the Potency was 4.11 µM (active).
In the case of `CN1CCN(c2ccc(NC(=O)c3ccccc3)cc2)CC1`, the Potency is reported as “inactive”.
In the case of `O=C(Nc1ccc(N2C(=O)c3cccc4cccc(c34)C2=O)cc1)c1ccc(N2CCCCC2)c([N+](=O)[O-])c1`, the Potency is reported as 7.31 µM (active).
In the case of `Fc1ccccc1OCCSc1nc2ccccc2o1`, the Potency is reported as “inactive”.
For `Cc1cc(C)nc(NC(=O)C(C)N2C(=O)c3ccccc3C2=O)n1` (centres undefined), the Potency was “inactive”.
For `NC(=O)c1ccc(NC(=O)COC(=O)c2c3c(nc4ccccc24)/C(=C\c2ccc4c(c2)OCO4)CCC3)cc1`, the Potency was 8.2 µM (active).
For `CC(C)=N/N=C1/NC(=O)C(Cc2ccccc2)S1` (centres undefined), the Potency was “inactive”.
For `COc1ccc(S(=O)(=O)NCc2cccn2Cc2cccc(C)c2)cc1`, the Potency was “inactive”.
With `Cc1ccc(C)c(NC(=S)NCC(c2cccnc2)N2CCOCC2)c1` (centres undefined) the Potency was “inactive”.
With `CC(=O)N1c2ccc(S(=O)(=O)N3CCCC(C(=O)Nc4cccc(F)c4)C3)cc2CC1C` (centres undefined) the Potency was 29.1 µM (active).
With `COCCN(C(=S)Nc1ccccc1OC)C1CCN(C(C)C)CC1` the Potency was “inactive”.
In the case of `CC(=O)c1ccc(NC(=S)NC(=O)CC(C)C)cc1`, the Potency is reported as “inactive”.
For `O=C(NN=Cc1ccccc1O)NN=Cc1ccccc1O`, the Potency was 5.8 µM (active).
